# Reference: PubChem BioAssay (Tox21)
# Several values for one entry are separate records, joined by “and”; a condition that tells them apart may be missing. Identical values can stand only once. Some structures have more than one record in an assay (separate samples or runs), and their calls can disagree. Activity calls are given as the source filed them. Entries that show only a call come without a potency. Unless noted, calls follow the shape of the dose curve; as a rule, active = well fitted curve in the direction sought with a large enough effect in the repeat runs; inconclusive = weak or mixed curves; inactive = no such curve, though single readings can be large; an effect the other way counts as inactive or inconclusive.
# Experiments:
# [1] = qHTS assay to identify small molecule antagonists of the thyroid receptor (TR) signaling pathway (AID 743065); also: nearly all actives have a fitted effect of over 55% in size; also: potency is read from the fitted curve at half-maximal effect
# How it was run: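 Antagonism measured as loss of luciferase signal in GH3 cells stably carrying a TRE-luciferase reporter, co-treated with compound and T3 (1 nM final) for 23.5 h at 37 C. Viability was read in the same well by CellTiter-Fluor.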
# [2] = test system: thyroid hormone receptor (rat, GH3 cells); assay: qHTS assay to identify small molecule agonists of the thyroid receptor (TR) signaling pathway (AID 743066; calls by dose curve)
# [3] = target: Estrogen receptor (Homo sapiens) (UniProt P03372); assay: qHTS assay to identify small molecule agonists of the estrogen receptor alpha (ER-alpha) signaling pathway (AID 743075; calls by dose curve;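 also: HEK293 GripTite cells with ER-alpha and UAS-driven beta-lactamase reporter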; also: potency is read from the fitted curve at half-maximal effect)
# Sequence of Estrogen receptor (Homo sapiens) (P03372 whole entry, looked up): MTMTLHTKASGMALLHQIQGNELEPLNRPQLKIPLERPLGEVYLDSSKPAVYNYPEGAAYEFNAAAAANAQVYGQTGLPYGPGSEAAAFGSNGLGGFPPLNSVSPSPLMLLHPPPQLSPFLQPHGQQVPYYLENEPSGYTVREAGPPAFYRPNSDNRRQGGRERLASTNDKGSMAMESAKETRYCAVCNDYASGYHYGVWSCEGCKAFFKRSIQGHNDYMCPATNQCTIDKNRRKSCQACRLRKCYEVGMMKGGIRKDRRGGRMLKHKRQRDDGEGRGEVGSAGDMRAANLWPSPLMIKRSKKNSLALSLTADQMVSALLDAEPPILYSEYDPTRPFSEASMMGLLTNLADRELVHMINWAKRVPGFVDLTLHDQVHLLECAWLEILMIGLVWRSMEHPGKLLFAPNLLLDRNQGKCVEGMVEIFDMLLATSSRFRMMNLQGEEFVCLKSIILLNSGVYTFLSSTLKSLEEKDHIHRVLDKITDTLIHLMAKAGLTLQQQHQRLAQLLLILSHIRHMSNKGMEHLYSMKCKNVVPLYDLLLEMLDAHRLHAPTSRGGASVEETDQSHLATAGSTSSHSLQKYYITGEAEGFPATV
# [4] = qHTS assay to identify small molecule antagonists of the estrogen receptor alpha (ER-alpha) signaling pathway using the BG1 cell line (AID 743080; calls by dose curve;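 also: BG1 cells stimulated with 17beta-estradiol alongside compound; nearly all actives have a fitted effect of over 25% in size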; also: potency is read from the fitted curve at half-maximal effect)
# How it was run: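 BG1-Luc-4E2 cells (endogenous full-length ER-alpha, stable 4×ERE-luciferase) were starved 5 days in phenol-red-free medium with 10% charcoal-stripped FBS, plated 24 h, then given compound plus 17beta-estradiol for 21.5 h at 37 C; ONE-Glo luminescence read after 30 min.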
# [5] = qHTS assay to identify small molecule antagonists of the estrogen receptor alpha (ER-alpha) signaling pathway using the BG1 cell line - cell viability counter screen (AID 743081);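 also: compound given together with 17beta-estradiol as the ER stimulus; nearly all actives have a fitted effect of over 45% in size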; also: potency is read from the fitted curve at half-maximal effect
# Aromatase (Homo sapiens) = Aromatase (Homo sapiens) (UniProt P11511); assay: qHTS assay to identify aromatase inhibitors (AID 743083); also: nearly all actives have a fitted effect of over 55% in size; also: potency is read from the fitted curve at half-maximal effect
# Sequence of Aromatase (Homo sapiens) (P11511 whole entry, looked up): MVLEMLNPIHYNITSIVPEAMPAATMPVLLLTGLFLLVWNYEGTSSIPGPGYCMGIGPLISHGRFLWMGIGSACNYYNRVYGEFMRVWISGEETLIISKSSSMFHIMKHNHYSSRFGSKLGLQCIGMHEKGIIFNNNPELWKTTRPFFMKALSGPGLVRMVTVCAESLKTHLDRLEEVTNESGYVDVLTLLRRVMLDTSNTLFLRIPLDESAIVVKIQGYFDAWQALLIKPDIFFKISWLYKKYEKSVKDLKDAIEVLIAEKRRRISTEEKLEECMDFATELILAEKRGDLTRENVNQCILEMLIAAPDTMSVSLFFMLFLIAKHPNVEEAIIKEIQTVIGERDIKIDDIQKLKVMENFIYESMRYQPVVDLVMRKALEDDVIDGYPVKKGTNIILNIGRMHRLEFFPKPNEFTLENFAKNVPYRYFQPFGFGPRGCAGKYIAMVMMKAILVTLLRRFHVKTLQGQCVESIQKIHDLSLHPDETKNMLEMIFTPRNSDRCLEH
# [6] = qHTS assay to identify aromatase inhibitors - cell viability counter screen (AID 743084);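 also: cells stimulated with testosterone during compound exposure; nearly all actives have a fitted effect of over 55% in size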; also: potency is read from the fitted curve at half-maximal effect
# [7] = qHTS assay to identify small molecule antagonists of the estrogen receptor alpha (ER-alpha) signaling pathway - cell viability counter screen (AID 743074; calls by dose curve;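 also: HEK293 cells carrying ER-alpha-UAS-bla reporter stimulated with 17beta-estradiol; nearly all actives have a fitted effect of over 45% in size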)
# [8] = target: Estrogen receptor (Homo sapiens) (UniProt P03372); assay: qHTS assay to identify small molecule agonists of the estrogen receptor alpha (ER-alpha) signaling pathway using the BG1 cell line (AID 743079); conditions: BG1Luc4E2 cells, ERE-luciferase agonist, 22 h; also: nearly all actives have a fitted effect of over 20% in size; also: potency is read from the fitted curve at half-maximal effect
# [9] = target: Estrogen receptor (Homo sapiens) (UniProt P03372); assay: qHTS assay to identify small molecule antagonists of the estrogen receptor alpha (ER-alpha) signaling pathway (AID 743069; active = well fitted curve in the direction sought with a large enough effect in the signal ratio in the repeat runs, not every such curve was filed as active; inconclusive = weak or mixed curves, or effect the other way; inactive = no such curve, though single readings can be large or run the other way; the % refers to the signal ratio)
# How it was run: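 ER-alpha-UAS-bla GripTite HEK293 line; 2% charcoal-stripped FBS overnight; plated, 4 hr 37C/5% CO2; cpd in DMSO + 17beta-estradiol, 18 hr 37C; LiveBLAzer B/G FRET substrate 2 hr RT; fluorescence intensity.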
Structure (SMILES),Potency [1],Potency [2],Potency [3],Potency [4],Potency [5],Potency (Aromatase (Homo sapiens)),Potency [6],Potency [7],Potency [8],activation ([8]; at 70.3 µM (top of the series)),Potency [9],activation ([8]; at 95 µM (top of the series))
O=C1C2CC=CCC2C(=O)N1SC(Cl)(Cl)Cl (stereo not given),2.98 µM (active) and 68.3 µM (active) and 1.69 µM (active),inactive,inactive and 48.2 µM [activator] (active),26.6 µM (active),inactive,13.3 µM (active) and inactive and 3.01 µM (active),inactive and 21.3 µM (active),–,–,–,–,–
N#CC(Br)(Br)C(N)=O,inactive,–,–,–,inactive,–,inactive,inactive,–,–,–,–
C[C@]12C=CC(=O)C=C1CC[C@@H]1[C@@H]2CC[C@@]2(C)[C@H]1CC[C@]2(C)O,–,inactive,0.425 µM [inconclusive] (active),inactive,inactive,inactive,inactive,inactive,0.15 µM (active),–,–,–
CC[C@H](N)c1ccccc1,inactive,inactive,inactive,inactive,inactive,inactive,inactive,–,–,0.171% (inactive),–,–
C=CC=O,–,–,–,–,inactive,inactive,inactive,inactive,–,–,–,–
O=C(NC(=O)c1c(F)cccc1F)Nc1cc(Cl)c(F)c(Cl)c1F,–,–,inactive,inactive,inactive,inactive,inactive,inactive,–,11.8% (inactive),inactive,–
NNCc1ccccc1,–,–,inactive,–,inactive,inactive,inactive,inactive,62.3 µM (active),–,–,–
O=C(Cl)OCc1ccccc1,–,–,inactive,inactive,inactive,inactive,inactive,inactive,–,–,–,-4.92% (inactive)
CC(C)(O)C(Cl)(Cl)Cl,–,–,inactive,inactive,–,inactive,inactive,–,–,7.26% (inactive),inactive,–
Cc1ccc(S(=O)(=O)N[C@@H](CCCCN)C(=O)CCl)cc1,13.3 µM (active),–,–,–,–,inactive,–,inactive,–,–,inactive,–
Oc1ccc(Cc2ccc(O)cc2)cc1,inactive,–,15.6 µM [inconclusive] (active),inactive,inactive,inactive,inactive,inactive,2.45 µM (active),–,–,–
C=C(Cl)CSC(=S)N(CC)CC,–,inactive,–,–,inactive,26.6 µM (active),18.8 µM (active),inactive,–,–,–,–
C[C@H](CN1CCOCC1)C(C(=O)N1CCCC1)(c1ccccc1)c1ccccc1,–,inactive,inactive,inactive,–,inactive,inactive,–,–,–,inactive,-2.63% (inactive)
Cn1c(CCCC(=O)O)nc2cc(N(CCCl)CCCl)ccc21,–,inactive,inactive,inactive,1.06 µM (active),inactive,inactive,inactive,–,-7.85% (inactive),–,–
